Source: PubChem BioAssay AID624330 (Southern Research Specialized Biocontainment Screening …, 2012)
In all, about 340,000 compounds went through this assay and about 2,100 (0.62%) were called active.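 Rule for the calls: active = first-screen hits whose inhibition reached a set limit at any dose in the follow-up dose series; inconclusive = inhibition above the set first-screen limit but never retested; inactive = the rest.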 The list is a sample of the results. Measured potencies and affinities stand elsewhere.

What follows are compounds tested against Rac GTPase-activating protein 1 (Homo sapiens) (UniProt Q9H0H5) (assay: MgcRacGAP GTPase-activating activity inhibitors, confirmation, biochemical, ADP Hunter fluorescence, primary and confirmatory (AID 624330;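 note: fluorescence reports GDP produced by GAP-driven GTP hydrolysis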)). Settings: MgcRacGAP-stimulated Rac1 GTP hydrolysis, at 30 µM, stronger effect = higher value, GST-tagged Rac1 F28L mutant substrate.
Sequence of Rac GTPase-activating protein 1 (Homo sapiens) (Q9H0H5 whole entry, looked up): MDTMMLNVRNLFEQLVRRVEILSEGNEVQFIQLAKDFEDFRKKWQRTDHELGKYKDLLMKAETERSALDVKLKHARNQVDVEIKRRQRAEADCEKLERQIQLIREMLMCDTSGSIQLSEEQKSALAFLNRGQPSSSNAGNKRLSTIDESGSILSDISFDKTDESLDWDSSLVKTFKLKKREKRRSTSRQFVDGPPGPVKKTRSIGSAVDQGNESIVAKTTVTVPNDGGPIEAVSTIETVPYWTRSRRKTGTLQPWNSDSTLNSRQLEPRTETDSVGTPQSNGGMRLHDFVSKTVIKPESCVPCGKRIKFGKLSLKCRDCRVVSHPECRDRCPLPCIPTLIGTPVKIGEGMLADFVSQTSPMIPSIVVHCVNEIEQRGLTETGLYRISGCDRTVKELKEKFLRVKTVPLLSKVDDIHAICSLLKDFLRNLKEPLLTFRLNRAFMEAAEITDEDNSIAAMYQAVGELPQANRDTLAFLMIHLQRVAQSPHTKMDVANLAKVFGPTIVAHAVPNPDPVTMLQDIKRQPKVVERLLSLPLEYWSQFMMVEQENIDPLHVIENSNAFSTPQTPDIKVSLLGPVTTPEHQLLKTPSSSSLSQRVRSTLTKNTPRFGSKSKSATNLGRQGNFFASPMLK

inhibition, inactive:
O=C(O)C1C2C=CC3(CN(c4cccc(C(F)(F)F)c4)C(=O)C13)O2 (configuration not stated) 2.13%
Cc1cc(C)cc(N(CC(=O)N2CCCC2)S(C)(=O)=O)c1 0.27%
COc1ccccc1C(CNC(=O)CNC(=O)c1ccccc1Cl)N1CCCC1 (configuration not stated) 4.57%
CCOCCCNC(=O)/C(C#N)=C/c1ccc(C)o1 -11.1%
CCOCCCNC(=O)/C(C#N)=C/c1ccc(Cl)c([N+](=O)[O-])c1 2.68%
O=S(=O)(c1ccccc1)c1nc(Nc2cccc(O)c2)sc1Cl 8.03%
COc1ccccc1NC(=O)c1cc2ccccc2o1 10.9%
COc1ccc2[nH]c3c(c2c1)CNCC3 17.4%
O=C(CNCC1CCCCC1)Nc1ccc(OC(F)(F)F)cc1 19.5%
CCN1CCCC1CNC(=O)C(=O)Nc1ccc(OC)cc1 (configuration not stated) 8.81%
O=C(CN(Cc1ccco1)C(=O)CNS(=O)(=O)c1ccc(F)cc1)NCc1ccco1 7.49%
COCc1cc(/C=N\NC(=O)c2ccc(Cl)cc2)ccc1OC 7.25%
Cc1ccc(Cn2nnc3c(=O)[nH]c(C4CCCN(C(=O)Nc5ccc(F)cc5)C4)nc32)cc1 (configuration not stated) 2.33%
COc1ccc2[nH]c(C)cc(=O)c2c1 17.3%
COc1ccc2[nH]c3c(=S)nc[nH]c3c2c1 16.8%
COc1ccc2[nH]c3c(Cl)ncnc3c2c1 2.77%
Cc1c2ccncc2cc2c1[nH]c1ccccc12 8.32%
CC(C)C(=O)N(Cc1cc2ccccc2[nH]c1=O)C(C)(C)C 4.65%
Cc1ccc(S(=O)(=O)N2CCN(C(=O)COC(=O)CC(C)c3ccccc3)CC2)c(C)c1 (configuration not stated) -1.45%
COc1ccccc1NC(=S)NCC1CCCO1 (configuration not stated) 8.32%
Cc1cc(F)ccc1S(=O)(=O)N1CCCOC1CNC(=O)C(=O)NCC(C)C (configuration not stated) 3.59%
O=C(CCC(=O)c1cccs1)NCc1ccncc1 8.09%
COc1ccccc1CNS(=O)(=O)CCNCc1ccco1 7.98%
Cc1ccc(CCNc2ccccc2C)cn1 6.7%
Cc1ccc(NCCc2ccc(C)nc2)cc1 24.8%
CCc1nnc(N/N=C/c2ccccc2F)n1N -6.59%
CCc1nnc(N/N=C/c2cc(C)c(C)cc2C)n1N 8.58%
Cc1[nH]c2ccccc2c1/C=N/n1cnnc1 11.3%
CCc1nnc(N/N=C/c2c(Cl)cccc2Cl)n1N 6.89%
Cc1ccc(/C=N/Nc2nncn2N)cc1 -7.75%
Cc1[nH]c2ccccc2c1/C=N/NC(N)=S 15.4%
Cc1ccc(CN(C)C(=O)CSc2nnc3n2CCCCC3)c(C)c1 -1.85%
CCC(C(=O)OC)n1cnc2c(nnn2-c2cccc(Cl)c2)c1=O (configuration not stated) -2.79%
COc1ccc(N2CCN(C(=O)c3sc4ncn(CC(=O)N5CCCCC5)c(=O)c4c3C)CC2)cc1 22.1%
O=C(NC1CCSc2ccccc21)c1cc(S(=O)(=O)N2CCOCC2)ccc1Cl (configuration not stated) 0.41%
N#Cc1ccsc1NC(=O)CCN1C(=O)C2CCCCC2C1=O (configuration not stated) -1.49%
C/C(=N\NC(=O)c1c(Cl)cnn1C)c1cccc(NC(=O)c2ccc(C)cc2)c1 2.57%
COC(=O)/C(=C\c1ccc([N+](=O)[O-])cc1)NC(=O)c1ccccc1 -0.53%
CCO[C@@H]1OC(C(=O)NC2CC2)=C[C@H](c2ccccc2)[C@H]1CCCO 2.47%
COC1=C(Br)C(=O)c2ncccc2C1=O -0.95%
COC1=C(N)C(=O)c2nc(C)ccc2C1=O -3.53%
COc1ccc(CN(CC(=O)NCc2ccco2)C(=O)CNS(=O)(=O)c2ccc(C)cc2)cc1 -1.32%
COc1ccc(CCCN2CCC(CN3CCNC(=O)C3=O)CC2)cc1OC 15.8%
COc1ccc(/C=N/N2CCN(c3ccc(Cl)cc3)CC2)cc1O 13.4%
C[C@H](NC(=O)c1ccc(Cl)cc1)C(=O)NNC(=O)c1cccs1 4.07%
O=C(O)/C(=C\c1ccc(Cl)c([N+](=O)[O-])c1)c1ccc(S(=O)(=O)N2CCCCC2)s1 9.75%
COc1cc(/C=C/C(=O)OCC(=O)c2c(N)n(C)c(=O)n(C)c2=O)ccc1O 17%
COc1ccc(/C=C/C(=O)OCC(=O)c2ccc[nH]2)cc1 2.04%
COc1cc(/C=C/C(=O)OCC(=O)c2ccc[nH]2)cc(OC)c1OC 1.61%
O=C(/C=C/c1ccco1)OCC(=O)c1ccc(OC(F)F)cc1 7.34%
Cn1c(NN)nc2sc3c(c2c1=O)CC(C)(C)OC3 -17.1%
O=S(=O)(Nc1ccc(N2CCOCC2)cc1)c1ccc(F)cc1 6.7%
CSCC[C@H](NS(=O)(=O)c1ccc(C)cc1)C(=O)N1CCC(C(=O)N[C@@H](C)C(=O)O)CC1 -1.38%
O=C(CN1CCN(c2cccc(C(F)(F)F)c2)CC1)N(C1CC1)C1CCS(=O)(=O)C1 (configuration not stated) -5.48%
O=C(CN1CCN(c2ccc(F)cc2)CC1)N(C1CCCC1)C1CCS(=O)(=O)C1 (configuration not stated) 3.6%
CCOC(=O)c1c(C)[nH]c(C(=O)OCC(=O)Nc2cc(C)c(Cl)cc2OC)c1C 10.4%
Cc1ccc(NC(=O)N2CCCC2C(=O)NCc2ccc3c(c2)OCO3)cc1 (configuration not stated) 2.95%
CC(C)Nc1nc(Oc2ccc(=O)n(-c3ccccc3)n2)nc(N(C)C)n1 12%
COc1cccc(N2CCN(C(=S)Nc3ccc(C)cc3C)CC2)c1 12.4%
O=C(Nc1ccc(F)cc1)c1cncs1 9.26%
C=CC[n+]1ccc(/C=C2\C=Cc3cc(C)ccc3N2CC)c2ccccc21 17%
CC[n+]1c(/C=C2\C=C(C)CC(C)(C)C2)sc2ccccc21 31.8%
